Several values for one entry are separate records, joined by “and”; a condition that tells them apart may be missing. Equal values may be shown once. Out of some 5,500 compounds screened, about 2,000 (36%) were called active. About 18% were inconclusive and are not listed. Rule as the data show it: active = normalized growth mostly below about 0.91 (no sharp cut-off); inconclusive = no clear call, values can overlap the other calls; inactive = mostly above about 0.92. The list shows a part of the results.
Test: chemical genetic growth profiling, strain panel (AID 1159580);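 also: tested at 20 µM; growth read once vehicle control cultures reached saturation at 30 °C; 1 = growth at the plate median or of vehicle wells; lower values mean less growth of the strain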
Conditions: growth OD

Measured: normalized growth

O=C(O)c1cc(=O)c2ccc(Cl)cc2[nH]1
inactive: S. cerevisiae deletion strains, locus YJR043C, strain POL32, stronger effect = lower value 1.03 | S. cerevisiae deletion strains, locus YJR075W, strain HOC1, stronger effect = lower value 1.02 and 1 | S. cerevisiae deletion strains, locus YKL009W, strain mrt4, stronger effect = lower value 0.99 | S. cerevisiae deletion strains, locus YKL068W, stronger effect = lower value 0.995 | S. cerevisiae deletion strains, locus YKL085W, strain MDH1 (second series), stronger effect = lower value 0.982 | S. cerevisiae deletion strains, locus YKL085W, strain MDH1, stronger effect = lower value 0.982 | S. cerevisiae deletion strains, locus YKL160W, strain elf1, stronger effect = lower value 1.05 | S. cerevisiae deletion strains, locus YKL190W, strain CNB1, stronger effect = lower value 1.01 | S. cerevisiae deletion strains, locus YKR001C, strain vps1, stronger effect = lower value 0.998 | S. cerevisiae deletion strains, locus YKR026C, strain gcn3, stronger effect = lower value 1.01 | S. cerevisiae deletion strains, locus YKR091W, strain srl3, stronger effect = lower value 1.01 | S. cerevisiae deletion strains, locus YLL001W, strain dnm1, stronger effect = lower value 1.02 | S. cerevisiae deletion strains, locus YLL026W, stronger effect = lower value 1.02 | S. cerevisiae deletion strains, locus YLL041C, strain sdh2, stronger effect = lower value 1.03 | S. cerevisiae deletion strains, locus YLR027C, strain aat2, stronger effect = lower value 1.03 | S. cerevisiae deletion strains, locus YLR039C, strain RIC1, stronger effect = lower value 1.02 | S. cerevisiae deletion strains, locus YLR058C, strain SHM2, stronger effect = lower value 1.02 | S. cerevisiae deletion strains, locus YLR102C, strain apc9, stronger effect = lower value 0.986 | S. cerevisiae deletion strains, locus YLR221C, strain rsa3, stronger effect = lower value 0.988 | S. cerevisiae deletion strains, locus YLR258W, strain gsy2, stronger effect = lower value 1.03 | S. cerevisiae deletion strains, locus YLR262C, strain YPT6 (second series), stronger effect = lower value 1 | S. cerevisiae deletion strains, locus YLR262C, strain YPT6, stronger effect = lower value 1.05 | S. cerevisiae deletion strains, locus YLR268W, strain sec22, stronger effect = lower value 0.986 | S. cerevisiae deletion strains, locus YLR320W, strain mms22, stronger effect = lower value 1.01 | S. cerevisiae deletion strains, locus YLR330W, strain CHS5, stronger effect = lower value 1.01 | S. cerevisiae deletion strains, locus YLR342W, strain FKS1 (second series), stronger effect = lower value 0.957 | S. cerevisiae deletion strains, locus YLR342W, strain FKS1, stronger effect = lower value 1.02 | S. cerevisiae deletion strains, locus YLR357W, strain rsc2, stronger effect = lower value 1.02 | S. cerevisiae deletion strains, locus YLR370C, strain arc18, stronger effect = lower value 1.02 | S. cerevisiae deletion strains, locus YLR371W, strain rom2, stronger effect = lower value 0.984 | S. cerevisiae deletion strains, locus YLR384C, strain iki3, stronger effect = lower value 1.01 | S. cerevisiae deletion strains, locus YLR418C, strain cdc73, stronger effect = lower value 0.974 | S. cerevisiae deletion strains, locus YML016C, strain PPZ1, stronger effect = lower value 1.02 | S. cerevisiae deletion strains, locus YML032C, strain rad52, stronger effect = lower value 0.996 | S. cerevisiae deletion strains, locus YML120C, strain ndi1, stronger effect = lower value 1.01 | S. cerevisiae deletion strains, locus YML124C, strain tub3, stronger effect = lower value 0.998 | S. cerevisiae deletion strains, locus YMR058W, strain fet3, stronger effect = lower value 1.01 | S. cerevisiae deletion strains, locus YMR078C, strain ctf18, stronger effect = lower value 0.987 | S. cerevisiae deletion strains, locus YMR125W, strain sto1, stronger effect = lower value 1.01 | S. cerevisiae deletion strains, locus YMR129W, stronger effect = lower value 1.01 | S. cerevisiae deletion strains, locus YMR205C, strain PFK2, stronger effect = lower value 1.03 | S. cerevisiae deletion strains, locus YMR223W, strain ubp8, stronger effect = lower value 0.968 | S. cerevisiae deletion strains, locus YMR231W, strain pep5, stronger effect = lower value 1.01 | S. cerevisiae deletion strains, locus YMR263W, strain SAP30, stronger effect = lower value 1.03 | S. cerevisiae deletion strains, locus YMR307W, strain GAS1, stronger effect = lower value 0.978 | S. cerevisiae deletion strains, locus YNL067W, strain RPL9B, stronger effect = lower value 1.03 | S. cerevisiae deletion strains, locus YNL071W, strain lat1, stronger effect = lower value 1.01 | S. cerevisiae deletion strains, locus YNL128W, strain TEP1, stronger effect = lower value 1.03 | S. cerevisiae deletion strains, locus YNL153C, strain GIM3, stronger effect = lower value 1.04 | S. cerevisiae deletion strains, locus YNL175C, strain NOP13, stronger effect = lower value 1.01 | S. cerevisiae deletion strains, locus YNL197C, strain WHI3, stronger effect = lower value 1.02 | S. cerevisiae deletion strains, locus YNL209W, strain ssb2, stronger effect = lower value 1.01 | S. cerevisiae deletion strains, locus YNL224C, strain SQS1, stronger effect = lower value 1 | S. cerevisiae deletion strains, locus YNL233W, strain BNI4, stronger effect = lower value 1.03 | S. cerevisiae deletion strains, locus YNL248C, strain rpa49, stronger effect = lower value 1.08 | S. cerevisiae deletion strains, locus YNL250W, strain rad50, stronger effect = lower value 0.982 | S. cerevisiae deletion strains, locus YNL271C, strain bni1, stronger effect = lower value 0.992 | S. cerevisiae deletion strains, locus YNL298W, strain CLA4, stronger effect = lower value 0.999 | S. cerevisiae deletion strains, locus YNL307C, strain MCK1, stronger effect = lower value 0.988 | S. cerevisiae deletion strains, locus YNL322C, strain KRE1 (second series), stronger effect = lower value 1.06 | S. cerevisiae deletion strains, locus YNL322C, strain KRE1, stronger effect = lower value 1.01 and 1.02 | S. cerevisiae deletion strains, locus YNR049C, strain mso1, stronger effect = lower value 1 | S. cerevisiae deletion strains, locus YNR052C, strain pop2, stronger effect = lower value 0.99 | S. cerevisiae deletion strains, locus YOL006C, strain TOP1, stronger effect = lower value 1.11 | S. cerevisiae deletion strains, locus YOL012C, strain htz1 1.2 | S. cerevisiae deletion strains, locus YOL147C, strain pex11, stronger effect = lower value 0.994 | S. cerevisiae deletion strains, locus YOR001W, strain rrp6, stronger effect = lower value 0.96 | S. cerevisiae deletion strains, locus YOR061W, strain CKA2, stronger effect = lower value 1.01 | S. cerevisiae deletion strains, locus YOR069W, strain VPS5, stronger effect = lower value 1.01 | S. cerevisiae deletion strains, locus YOR070C, strain gyp1, stronger effect = lower value 1.01 | S. cerevisiae deletion strains, locus YOR080W, strain dia2, stronger effect = lower value 1 | S. cerevisiae deletion strains, locus YOR083W, strain WHI5 (second series), stronger effect = lower value 0.989 | S. cerevisiae deletion strains, locus YOR083W, strain WHI5, stronger effect = lower value 1.05 | S. cerevisiae deletion strains, locus YOR106W, strain vam3, stronger effect = lower value 1.05 | S. cerevisiae deletion strains, locus YOR136W, strain idh2, stronger effect = lower value 0.987 | S. cerevisiae deletion strains, locus YOR144C, strain elg1, stronger effect = lower value 0.984 | S. cerevisiae deletion strains, locus YOR184W, strain ser1, stronger effect = lower value 0.985 | S. cerevisiae deletion strains, locus YOR265W, strain rbl2, stronger effect = lower value 1 | S. cerevisiae deletion strains, locus YOR270C, strain vph1, stronger effect = lower value 1.04 | S. cerevisiae deletion strains, locus YOR290C, strain snf2, stronger effect = lower value 1.06 | S. cerevisiae deletion strains, locus YOR316C, strain cot1, stronger effect = lower value 0.994 | S. cerevisiae deletion strains, locus YPL051W, strain arl3, stronger effect = lower value 1.01 | S. cerevisiae deletion strains, locus YPL055C, strain LGE1, stronger effect = lower value 1.07 | S. cerevisiae deletion strains, locus YPL078C, strain atp4, stronger effect = lower value 1.06 | S. cerevisiae deletion strains, locus YPL106C, strain sse1, stronger effect = lower value 1.06 | S. cerevisiae deletion strains, locus YPL240C, strain hsp82, stronger effect = lower value 1.02 | S. cerevisiae deletion strains, locus YPL241C, strain CIN2, stronger effect = lower value 1.01 | S. cerevisiae deletion strains, locus YPR119W, strain clb2, stronger effect = lower value 0.989 | S. cerevisiae deletion strains, locus YPR141C, strain kar3, stronger effect = lower value 0.99 | S. cerevisiae deletion strains, locus YPR163C, strain tif3, stronger effect = lower value 0.986 | S. cerevisiae deletion strains, locus YPR167C, strain met16, stronger effect = lower value 0.989 | S. cerevisiae deletion strains, strain wtn01, stronger effect = lower value 0.98 | S. cerevisiae strains, strain wild type, stronger effect = lower value 1.02

— PubChem BioAssay AID1159580 (chemical genetic matrix, 2015)
